From PubChem BioAssay
Several values for one entry are separate records, joined by “and”; a condition that tells them apart may be missing. Equal entries are not always repeated. Activity calls are given as the source filed them. Cut-off read from the data, not from the text of the source, unless noted: active = parasite load remaining mostly below about 12% (no sharp cut-off); inactive = mostly above about 10%.

What was measured:
[1] = P. berghei load reduction in hepatocytes – cell-based, HepG2, luciferase luminescence, HepG2 viability, primary screen (AID 624349);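 note: 100% = mean of DMSO negative control wells on the same plate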; conditions: P. berghei liver stage in HepG2, luciferase luminescence, concentration not given here; parasite load remaining: stronger effect = lower value; viability: measured here: HepG2 viability without parasites
[2] = Wnt pathway potentiators raising nuclear beta-catenin – imaging, WNT3A-conditioned medium, mouse C2C12, NPC library, primary screen (AID 1117326; in the data active = nuclear beta-catenin stimulation mostly above about 4.2%, no sharp cut-off; inactive = mostly below about 10%; note: reference of the scale not given here); conditions: stronger effect = higher value
[3] = stimulators of insulin release from INS-1E, primary screen, cell-based, 5 mM glucose, NPC library (AID 1117329;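 active = compound raises insulin release from rat beta cells at 5 mM glucose, no numeric limit stated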; note: reference of the scale not given here); conditions: rat INS-1E insulin secretion, at 10 µM, stronger effect = higher value
[4] = growth inhibition of GSK3B-pretreated HCT116 cells – cell-based, CellTiter-Glo, 0.2 to 20 µM (AID 1117336;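 active = compounds lowering colon cancer cell viability after pretreatment blocking the GSK3B kinase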); conditions: HCT116 viability after GSK3B inhibitor, at 20 µM, stronger effect = higher value
[5] = inhibition of endothelial tube formation, primary screen, imaging, VEGF stimulated, CD31 staining, tube area, NPC library (AID 1117340;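 active = compound that reduces growth-factor-driven endothelial tube area in a mixed cell culture, no cutoff stated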); conditions: VEGF-stimulated ADSC/ECFC co-culture, at 10 µM, stronger effect = higher value
[6] = GLP1 release stimulators, primary, NCI-H716, NPC library (AID 1117341;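 active = compound raises GLP1 secretion from the human gut endocrine cells, with no numeric limit stated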; note: reference of the scale not given here); conditions: NCI-H716 cells, at 10 µM, stronger effect = higher value
[7] = HCT116 colon cancer cell growth inhibition, primary screen, CellTiter-Glo luminescence, NPC library (AID 1117342;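 active = compounds that lower survival of HCT116 colon cancer cells in the luminescence readout, no numeric limit stated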); conditions: at 20 µM (top of the series)
[8] = reduced SW480 viability measured with CellTiter-Glo, NPC library, primary (AID 1117343;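 active = compounds that lower viability of the colon cancer cells in the luminescence readout, with no numeric limit stated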); conditions: CellTiter-Glo luminescence; at 20 µM (top of the series) unless noted
[9] = NPC library primary testing for decreased DLD-1 cell viability via CellTiter-Glo (AID 1117346;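 active = compounds that lower survival of DLD-1 colon cancer cells in the luminescence readout, no cutoff given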); conditions: DLD-1 viability, CellTiter-Glo luminescence; at 20 µM (top of the series)
[10] = viability loss with induced miR-34 in A549 – imaging, A549 dox-inducible miR-34, nuclei and caspase counts, primary screen (AID 1347080;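 active = compounds whose cell count with miR-34 switched on is under 0.7 times the count with it off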); conditions: A549 miR-34 inducible, Hoechst nuclei count, 48 h
[11] = MELAS cybrid and Rieske KO viability enhancers – cell-based, MELAS cybrids, Rieske KO mouse fibroblasts, CellTiter-Glo, primary screen (AID 1508586;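 active = mean z-score across replicates of 1.96 or higher in either the MELAS or the Rieske mutant cell line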;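 note: z relative to plate mean and SD of compound and empty wells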); conditions: low glucose
[12] = target: NAD(+) hydrolase SARM1 (Homo sapiens) (UniProt Q6SZW1); assay: blocking NAD cleavage by SARM1 SAM-TIR – cell lysate, NAD-Glo luminescence (AID 1508614;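 active = compound whose remaining NAD level is above about 45 nM, limit read from the data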;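 note: higher remaining NAD means stronger inhibition of SARM1 NADase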); conditions: SAM-TIR HEK293T lysate NADase, at 1 µM, stronger effect = higher value
[13] = galactose survival enhancers in mitochondrial complex I cybrids – cell-based, galactose medium, ATP luminescence, primary screen (AID 1645843;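 active = z-score of at least 1.8 in each of two replicates, scored against plate mean and spread of sample wells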;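 note: positive z means more ATP and so rescue of galactose-driven cybrid death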); conditions: complex I mutant cybrid cells, 72 h, stronger effect = higher value
[14] = compounds altering viability of human ES cells (AID 493140; call rule not given here;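 note: cells exposed to compounds for four days before counting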); conditions: human embryonic stem cell survival screen; stronger effect = higher value
[15] = stronger effect = lower value, cell number ratio, induced over uninduced
[16] = measured here: relative caspase fold change +Dox/-Dox
[17] = measured here: total cells with miR-34 induction, stronger effect = lower value
[18] = measured here: total cells without miR-34 induction
[19] = MELAS cybrid survival, CellTiter-Glo 48 h, stronger effect = higher value
[20] = Rieske KO mouse fibroblast survival, CellTiter-Glo 72 h

NAD(+) hydrolase SARM1 (Homo sapiens), sequence (Q6SZW1 whole entry, looked up): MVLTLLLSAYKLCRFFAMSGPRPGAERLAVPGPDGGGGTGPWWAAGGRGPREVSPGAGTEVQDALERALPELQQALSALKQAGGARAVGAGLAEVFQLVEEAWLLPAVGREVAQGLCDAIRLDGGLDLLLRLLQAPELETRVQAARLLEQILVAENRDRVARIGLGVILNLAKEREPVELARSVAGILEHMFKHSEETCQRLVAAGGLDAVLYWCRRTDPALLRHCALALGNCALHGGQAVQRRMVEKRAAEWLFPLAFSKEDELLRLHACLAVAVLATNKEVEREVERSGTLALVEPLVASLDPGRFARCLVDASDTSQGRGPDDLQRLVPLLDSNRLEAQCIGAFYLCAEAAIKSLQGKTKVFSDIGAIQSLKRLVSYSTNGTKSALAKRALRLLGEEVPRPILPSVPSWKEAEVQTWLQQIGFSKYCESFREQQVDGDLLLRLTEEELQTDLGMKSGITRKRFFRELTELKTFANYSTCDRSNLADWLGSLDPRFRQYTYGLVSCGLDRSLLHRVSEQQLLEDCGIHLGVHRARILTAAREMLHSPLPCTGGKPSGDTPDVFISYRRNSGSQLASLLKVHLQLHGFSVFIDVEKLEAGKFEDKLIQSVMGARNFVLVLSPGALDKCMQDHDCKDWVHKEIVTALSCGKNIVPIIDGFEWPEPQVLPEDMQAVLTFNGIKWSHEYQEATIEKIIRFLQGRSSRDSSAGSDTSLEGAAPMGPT

SMILES	parasite load remaining [1]	viability [1]	nuclear beta-catenin stimulation ([2]; at 10 µM)	nuclear beta-catenin stimulation ([2]; stimulation, at 2 µM) [%]	insulin secretion stimulation [3]	viability decrease [4]	tube area decrease [5]	GLP1 secretion stimulation [6]	inhibition of viability [7]	viability decrease (inhibition) [8]	viability decrease (inhibition) [9]	fold change [10, 15]	fold change [10, 16]	cell count [10, 17]	cell count [10, 18]	z-score [11, 19]	z-score [11, 20]	remaining NAD [12]	z-score [13]	survival [14]
COc1ccccc1O	50.2% (inactive)	93.5%	-1.7% (inactive)	2.4	2.9% (inactive)	-10.4% (inactive)	-0.8% (inactive)	-3.6% (inactive)	3% (inactive)	1.3% (inactive)	-5.1% (inactive)	0.954 (inactive)	1.02	10200	10700	0.215 (inactive) and 0.0947 (inactive)	-0.0355 and -0.379	10 nM (inactive)	0.615 (inactive)	
COc1ccc(-c2cc(=S)ss2)cc1	61.1% (inactive)	107%	-1.5% (inactive)	-0.3	3.1% (inactive)	11.9% (inactive)	-0.7% (inactive)	-6.2% (inactive)	27.2% (inactive)	22.2% (inactive)	11% (inactive)	0.899 (inactive)	1.14	8880	9880	0.776 (inactive) and 0.734 (inactive)	0.201 and 0.472		0.675 (inactive)	
FCOC(C(F)(F)F)C(F)(F)F			-1.9% (inactive)	-0.4	5.1% (inactive)	-4.6% (inactive)	8.2% (inactive)	-1.9% (inactive)	-0.4% (inactive)	-3.5% (inactive)	7.5% (inactive)	0.911 (inactive)	1.07	8640	9480			10 nM (inactive)		
CC(C(=O)O)c1ccc(C(=O)c2ccccc2)s1 (stereo not given)	86.4% (inactive) and 106% (inactive)	112% and 75.4%	0.5% (inactive)	0.1	-2% (inactive)	4.35% (inactive)	4% (inactive)	-4.7% (inactive)	7.4% (inactive)	37.4% (inactive)	10.6% (inactive)	0.849 (inactive)	1.29	9200	10800	-0.736 (inactive)	-0.23			11.3 (inactive)
O=C(O)CCc1nc2ccccc2[nH]1			2.8% (inactive)	2.5	-1.6% (inactive)	3.65% (inactive)	-5.8% (inactive)	3.5% (inactive)	-11.8% (inactive)	106% (active)	5.2% (inactive)	0.93 (inactive)	1.12	8680	9340			10 nM (inactive)		
OCc1ccccn1			-1% (inactive)	0.3	0% (inactive)	4.8% (inactive)	-15.2% (inactive)	-2.9% (inactive)	-23.7% (inactive)	30.6% (active)	-10.2% (inactive)	0.898 (inactive)	0.701	8220	9160			10 nM (inactive)		
CCOC(=O)Nc1ccc2c(c1)N(C(=O)CCN1CCOCC1)c1ccccc1S2	99.9% (inactive)	97.4%	-0.6% (inactive)	1.1	1.7% (inactive)	-14.2% (inactive)	4% (inactive)	-2.4% (inactive)	15.2% (inactive)	17.8% (inactive)	-16.3% (inactive)	0.922 (inactive)	1.07	8790	9540	0.935 (inactive)	0.145			4.83 (inactive)
CCC(C)(CN(C)C)OC(=O)c1ccccc1 (stereo not given)	38.1% (inactive) and 188% (inactive)	56.2% and 90.3%	-2.1% (inactive)	-1.6	3% (inactive)	-25.9% (inactive)	-3.6% (inactive)	-1.9% (inactive)	-6.83% (inactive)	7.2% (inactive)	-17.6% (inactive)	0.964 (inactive)	0.9	8680	9000	0.476 (inactive)	-0.277			26.8 (inactive)
CCCCc1cc2ccccc2c(OCCN(C)C)n1	105% (inactive) and 71.5% (inactive)	105% and 79.9%	0.2% (inactive)	-0.1	4.6% (inactive)	-84.3% (inactive)	15.9% (inactive)	3.1% (inactive)	22.3% (inactive)	72.1% (active)	-3.7% (inactive)	0.931 (inactive)	1.26	6620	7110	0.0733 (inactive)	0.0128			4.17 (inactive)
O=C(O)Cc1sc(-c2ccccc2)nc1-c1ccc(Cl)cc1	43.2% (inactive)	106%	-0.8% (inactive)	-0.1	3.3% (inactive)	18.7% (inactive)	11.7% (inactive)	-0.5% (inactive)	43.2% (inactive)	32.4% (inactive)	16.6% (inactive)	0.887 (inactive)	0.944	10000	11300	-0.576 (inactive) and -0.0336 (inactive)	-0.115 and 0.182		1.28 (inactive)	
CC[N+](C)(CC)CCOC(=O)C1c2ccccc2Oc2ccccc21	64.6% (inactive)	67.1%	-0.9% (inactive)	0.8	2.6% (inactive)	-10.2% (inactive)	-0.8% (inactive)	-4.5% (inactive)	6% (inactive)	1.5% (inactive)	-6.1% (inactive)	0.995 (inactive)	0.614	9340	9380	0.613 (inactive)	0.177			18.2 (inactive)
CN1CCCN(C(c2ccccc2)c2ccc(Cl)cc2)CC1 (stereo not given)	48.8% (inactive) and 98.3% (inactive)	42.5% and 88%	3.7% (inactive)	1.3	2.9% (active)	96% (active)	38.7% (inactive)	13.9% (inactive)	96.5% (active)	122% (active)	71% (active)	0.886 (inactive)	1.48	7610	8580	-0.68 (inactive)	0.377			4.08 (inactive)
CC(C)NC[C@@H](O)COc1ccc(CC(N)=O)cc1	88.2% (inactive)	111%	0.1% (inactive)	1.2	-1.9% (inactive)	-4.35% (inactive)	-23.3% (inactive)	3.3% (inactive)	1.1% (inactive)	11.3% (inactive)	-7% (inactive)	0.872 (inactive)	1.15	9650	11100	0.458 (inactive)	-0.0401			2.17 (inactive)
Cc1c(-c2ccccc2)oc2c(C(=O)OCCN3CCCCC3)cccc2c1=O	46% (inactive) and 89.3% (inactive)	49.7% and 89.5%	-2.4% (inactive)	-1	2.9% (inactive)	-5.1% (inactive)	19.4% (inactive)	-5.1% (inactive)	5.5% (inactive)	4.4% (inactive)	-0.8% (inactive)	0.916 (inactive) and 1.06 (inactive)	1.01 and 0.699	8120 and 9090	8860 and 8560	-0.232 (inactive) and 0.0828 (inactive)	-0.166 and -0.00233			21.4 (inactive)
CCc1cccc(CC)c1NC(=O)CN(CC(=O)O)CC(=O)O	77.8% (inactive) and 89.7% (inactive)	111% and 80.2%	-0.2% (inactive)	0.2	-1.7% (inactive)	-8.7% (inactive)	7.4% (inactive)	-0.1% (inactive)	12% (inactive)	39.7% (inactive)	1.77% (inactive)	0.877 (inactive)	1.63	9160	10400	0.304 (inactive)	0.0436			10.9 (inactive)
CCCNC(C)C(=O)Nc1c(C)csc1C(=O)OC (stereo not given)	137% (inactive)	71.1%	-0.2% (inactive)	2	4.8% (inactive)	1.9% (inactive)	5.2% (inactive)	-3.4% (inactive)	8.5% (inactive)	2.2% (inactive)	2.2% (inactive)	0.925 (inactive) and 0.913 (inactive)	0.61 and 0.602	8960 and 8560	9680 and 9380	-0.278 (inactive) and -0.744 (inactive)	-0.148 and -0.857			18.4 (inactive)
CN(C)CCN1C(=O)c2ccccc2N(C)c2ccccc21	18.6% (inactive)	64.5%	0.8% (inactive)	-0.9	14.4% (inactive)	8.2% (inactive)	11.6% (inactive)	4% (inactive)	0.3% (inactive)	35.8% (inactive)	-35.8% (inactive)	0.889 (inactive)	1.32	10000	11300	0.44 (inactive) and -0.381 (inactive)	0.025 and -0.152		0.475 (inactive)	
CC1(C)CC1C(=O)NC(=CCCCCSCC(N)C(=O)O)C(=O)O (stereo not given)			-2.2% (inactive)	-0.6	2.2% (inactive)	15.4% (inactive)	26.1% (inactive)	-4.3% (inactive)	37.8% (inactive)	28.9% (inactive)	-4% (inactive)	0.936 (inactive)	1.99	9810	10500				0.555 (inactive)	
NC(=O)OCC(O)COc1ccc(Cl)cc1 (stereo not given)	52.4% (inactive) and 99.4% (inactive)	46% and 92.9%	-1.4% (inactive)	-0.6	1.2% (inactive)	0.2% (inactive)	-23.7% (inactive)	-0.6% (inactive)	8.4% (inactive)	4.1% (inactive)	11.4% (inactive)	0.864 (inactive)	2.23	8110	9380	-0.968 (inactive)	-0.0882			16.6 (inactive)
CN1CCN(C2=Nc3ccccc3Sc3ccc(Cl)cc32)CC1	45.5% (inactive)	130%	-0.4% (inactive)	-0.2	16.1% (inactive)	83.3% (active)	39.2% (inactive)	19% (inactive)	79.7% (active)	116% (active)	72.4% (active)	0.882 (inactive)	1.18	8380	9490	-0.876 (inactive)	0.707		-0.54 (inactive)	
